L3MBTL1 block – L3MBTL1 (human) inhibition. Q9Y468. Potency, µM (titrated, usually from 57.1 µM), for the others: at the top dose activity, negative = inhibition, actives largely listed as inhibitors. AlphaScreen L3MBTL1–H3K9me1 peptide binding. 230,000 tested, 0.66% active; further: on the % scale 0 is the no-effect control and ±100 the full control effect; nearly all actives have a fitted effect of over 60% in size
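AlphaScreen proximity signal between nickel-chelate acceptor and streptavidin donor beads (final 10 ug/mL) reports binding of 50 nM L3MBTL1 to 75 nM biotin-H3 K9me1 peptide; complex incubated with compounds 30 min at room temperature; cefsulodin titration as control.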
HP1b chromo inh – HP1-beta chromodomain-methylated histone interaction inhibition; P83916; AlphaScreen HP1-beta / biotin-H3K9me3 peptide binding; Potency, µM (series often up to 114 µM), inactives show at the highest dose activity change, negative = inhibition, hits mostly inhibitors; 390,000 tested, 0.56% active; further: nearly all actives have a fitted effect of over 70% in size
Target sequence (P83916 whole entry, looked up): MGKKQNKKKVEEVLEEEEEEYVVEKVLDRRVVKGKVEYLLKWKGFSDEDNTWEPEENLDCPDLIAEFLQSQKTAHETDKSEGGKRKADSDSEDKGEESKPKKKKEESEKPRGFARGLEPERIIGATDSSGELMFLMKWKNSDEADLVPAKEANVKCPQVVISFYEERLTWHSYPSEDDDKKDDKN
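HP1-beta protein (50 nM final) preincubated 30 min at room temperature with biotinylated H3(1-18)K9me3 peptide (50 nM) in PBS pH 7.4, 0.01% Tween-20, then compound added for 30 min. AlphaScreen streptavidin donor/nickel chelate acceptor beads (10 ug/mL final), 30 min dark, luminescence read.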
BAZ2B block – BAZ2B (human) inhibition. AID 504333. Q9UIF8. Potency, µM (doses to about 114 µM), without a hit: at the highest dose activity change, negative = inhibition, most hits filed as inhibitors. 360,000 tested, 4.4% active. AlphaScreen BAZ2B-H3K14Ac peptide displacement; further: on the % scale 0 is the no-effect control and ±100 the full control effect; nearly all actives have a fitted effect of over 60% in size
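BAZ2B (50 nM) with biotin-H3(5-23)K14Ac peptide (50 nM) in PBS pH 7.4, 0.01% Tween-20, preformed 30 min, then compound 30 min at room temperature; top concentration 110uM. AlphaScreen streptavidin donor/nickel chelate acceptor beads (10 ug/mL final), 20 min dark, signal read.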
JMJD2A Tudor – blocks the human JMJD2A Tudor domain. O75164. 390,000 tested, 4.4% active. Potency, µM (titrated, usually from 114 µM), for the others: top-dose activity change, negative = inhibition, actives largely listed as inhibitors. AID 504339. AlphaScreen JMJD2A-Tudor / H3K4me3 peptide binding; further: on the % scale 0 is the no-effect control and ±100 the full control effect; nearly all actives have a fitted effect of over 50% in size
G9a inh – inhibitors of human histone lysine methyltransferase G9a; Potency, µM (doses to about 102 µM), for inactives: at the highest dose activity, negative = inhibition, hits mostly inhibitors; 350,000 tested, 8.8% active; AID 504332; G9a H3K9 monomethylation, AlphaScreen, 2 h; further: on the % scale 0 is the no-effect control and ±100 the full control effect; nearly all actives have a fitted effect of over 75% in size
Target sequence (Q96KQ7 913-1193 limits assumed): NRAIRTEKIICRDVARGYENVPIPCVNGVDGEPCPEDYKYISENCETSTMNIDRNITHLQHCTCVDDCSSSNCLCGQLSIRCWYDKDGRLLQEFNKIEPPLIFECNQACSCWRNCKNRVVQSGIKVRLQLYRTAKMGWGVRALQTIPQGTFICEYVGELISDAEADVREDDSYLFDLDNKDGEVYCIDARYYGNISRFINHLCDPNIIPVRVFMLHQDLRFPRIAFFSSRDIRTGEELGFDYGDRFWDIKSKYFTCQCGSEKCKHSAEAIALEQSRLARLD
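AlphaScreen detection with an anti-monomethyl H3K9 antibody quantified product after a 2 h room-temperature reaction containing 500 nM biotinylated H3K9 peptide, 20 µM SAM and 20 nM enzyme, which had been preincubated 15 min with compound.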
* = called active by the depositor; [ ] = remark or other dose. This is a sample that favours compounds with a hit; in the whole collection about 11% have one here. The call rests on the fitted dose curve; in most records, active means well fitted inhibition curve with a large enough effect; inconclusive means small, poorly fitted or top-dose-only effect; inactive means no such curve, though single readings can be large or run the other way. Potency means the concentration at half of the fitted maximal effect.

CC(=O)c1ccc(N2CCN(c3ncnc4c3nc3n4CCCC3)CC2)cc1 was read as HP1b chromo inh 7.4%, BAZ2B block -2.8%, JMJD2A Tudor -11.6% and G9a inh 3.2%[59 µM].
Screening CCC(=O)N1CCc2cc(Br)cc(S(=O)(=O)NCCc3ccccc3Cl)c21 returned HP1b chromo inh 32.9%, BAZ2B block 0.7%, JMJD2A Tudor -2.4% and G9a inh -0.4%[59 µM].
Screening Brc1nnc2n1-c1ccccc1Sc1ccccc1-2 returned L3MBTL1 block -0.6%, HP1b chromo inh 8.2%, BAZ2B block 10.5%, JMJD2A Tudor -6.6% and G9a inh -23.0%[59 µM].
`COc1ccc(/C=C/C(=O)Nc2nc(N)n(-c3ccccc3)n2)cc1` gave L3MBTL1 block -6.7%, HP1b chromo inh 35.6%, BAZ2B block 50.1µM*, JMJD2A Tudor -18.6% and G9a inh 22.2%[59 µM].
For COc1ccc(CCNC(=O)c2cccc(-n3cnc4cccnc43)c2C)cc1OC the results were HP1b chromo inh 27.4%, BAZ2B block -8.1%, JMJD2A Tudor -7.2% and G9a inh -29.3%[59 µM].
For COc1ccc(CNS(=O)(=O)c2ccc3c(c2)CC(C)N3C(=O)C2CC2)cc1 (stereo not drawn) the results were HP1b chromo inh 32.3%, BAZ2B block -5.7%, JMJD2A Tudor -13.6% and G9a inh -3.3%[59 µM].
Screening CCOC(=O)Nc1c(C(=O)OC)[nH]c2cc(OC)ccc12 returned L3MBTL1 block -3.9%, HP1b chromo inh 4.2%, BAZ2B block -10.8%, JMJD2A Tudor -22.3% and G9a inh -29.8%.
COc1cc(OC)cc(-c2c(-c3cccs3)c3cc(-c4ccc(N(C)C)nc4)ccc3n2C)c1 was read as L3MBTL1 block -2.2%, HP1b chromo inh 14.1%, BAZ2B block 56.2µM*, JMJD2A Tudor inconclusive and G9a inh 3.1%[0.501 µM].
For COc1ccc(NC(=O)/C(C#N)=C\c2ccc(-c3cc(C(=O)O)ccc3C)o2)cc1 the results were L3MBTL1 block inconclusive, HP1b chromo inh -13.6%, BAZ2B block 56.2µM*, JMJD2A Tudor inconclusive and G9a inh 25.1µM*.
`COc1ccc(CCNc2nc(-c3ccncc3)cs2)cc1OC` gave HP1b chromo inh 10.9%, BAZ2B block -12.9% and JMJD2A Tudor -6.6%[11.4 µM].
Screening COC(=O)C1CCN(C(=O)CN2C(=O)NC3(CCC(C)CC3)C2=O)CC1 (stereo not drawn) returned L3MBTL1 block 1.0%, HP1b chromo inh 4.7% and JMJD2A Tudor -5.5%.
For O=C(CSc1nccc(=O)[nH]1)N1CCN(c2ccccc2)CC1 the results were L3MBTL1 block 8.6%, HP1b chromo inh -3.0%, BAZ2B block 79.4µM* and JMJD2A Tudor inconclusive.
`CC(C(=O)NC1CCCC1)N(C(=O)c1ccc(-c2ccccc2)[nH]1)c1ccccc1F` (stereo not drawn) gave L3MBTL1 block -25.5%, HP1b chromo inh -33.0%, BAZ2B block inconclusive, JMJD2A Tudor 22.4µM* and G9a inh -0.9%[59 µM].
Screening CC(C)(c1ccccc1)c1ccc(OCCCN2CCNCC2)cc1 returned L3MBTL1 block -21.3%, HP1b chromo inh inconclusive, BAZ2B block 20µM*, JMJD2A Tudor 1.12µM* and G9a inh 15.8µM*.
For Cc1cccc(NC(=O)/C(=C\c2ccco2)NC(=O)c2cccs2)c1 the results were L3MBTL1 block 2.8%, HP1b chromo inh inconclusive, BAZ2B block 3.1%[57.1 µM], JMJD2A Tudor 89.1µM* and G9a inh 31.6µM*.
Cc1ccc(CN(Cc2ccco2)C(=S)NCC(=O)O)cc1 was read as L3MBTL1 block 4.5%, HP1b chromo inh 14.3%, BAZ2B block -5.5%, JMJD2A Tudor -12.9% and G9a inh 31.6µM*.
`COc1cccc(C(=O)N2CCN(Cc3cc(Br)ccc3OC)CC2)c1` gave L3MBTL1 block 23.7%, HP1b chromo inh inconclusive, BAZ2B block 28.2µM*, JMJD2A Tudor 7.94µM* and G9a inh 22.4µM*.
O=C(Cc1ccc(Cl)cc1)NNC(=S)NC(=O)c1cccnc1 was read as L3MBTL1 block 12.1%, HP1b chromo inh 18.8%, BAZ2B block 12.1% and JMJD2A Tudor -27.6%.
Screening CCN(CC)c1ccc(/C=N/N2CC(=O)NC2=S)cc1 returned L3MBTL1 block -12.5%, HP1b chromo inh 38.5%, BAZ2B block -1.4%, JMJD2A Tudor -16.6% and G9a inh 7.94µM*.
Screening N#C/C(=C\c1ccc(-c2cccc([N+](=O)[O-])c2)o1)C(=O)N1CCOCC1 returned L3MBTL1 block -9.1%, HP1b chromo inh -2.1%, BAZ2B block -11.0%, JMJD2A Tudor inconclusive and G9a inh -0.7%.
For Cc1ccc2c(c1)NC(=O)C(CC(=O)NCc1ccc(F)cc1)O2 (stereo not drawn) the results were HP1b chromo inh 30.8%, BAZ2B block -24.6%, JMJD2A Tudor -2.1% and G9a inh 50.1µM*.
Screening Cn1cccc1-c1nc2ccc(NC(=O)c3ccc([N+](=O)[O-])cc3)cc2[nH]1 returned HP1b chromo inh 20.8%, BAZ2B block 2.6%, JMJD2A Tudor -0.7% and G9a inh inconclusive.
O=C(CSc1nnc(NC(=O)C2CC(=O)N(c3ccccc3)C2)s1)NCc1ccco1 (stereo not drawn) was read as HP1b chromo inh 22.9%, BAZ2B block -35.0%, JMJD2A Tudor inconclusive and G9a inh inconclusive.
CCOc1ccc(Cc2n[nH]c(=S)n2Cc2ccccc2)cc1 was read as L3MBTL1 block -12.6%, HP1b chromo inh -9.7%, BAZ2B block -37.7%, JMJD2A Tudor 44.7µM* and G9a inh 1.12µM*.
`COc1ccccc1Nc1ccc(NS(=O)(=O)c2ccc(C(C)=O)cc2)cc1` gave HP1b chromo inh inconclusive, BAZ2B block inconclusive, JMJD2A Tudor 39.8µM* and G9a inh 35.5µM*.
Screening COC(=O)c1nc(NC(=O)c2cc(OC)c(OC)c(OC)c2)n[nH]1 returned HP1b chromo inh 48.6%, BAZ2B block inconclusive, JMJD2A Tudor -6.2% and G9a inh 11.2µM*.
For O=C(O)c1ccc(/C=N/N2CCN(Cc3ccc(Cl)cc3)CC2)cc1 the results were L3MBTL1 block 12.2%, HP1b chromo inh 28.0%, BAZ2B block -2.9% and JMJD2A Tudor -14.7%.
`COc1ccc(NC(C)=O)cc1NC(=O)C1(c2cccs2)CCOCC1` gave HP1b chromo inh 19.2%[57 µM], BAZ2B block -0.3%, JMJD2A Tudor -14.2% and G9a inh 3.6%[59 µM].
Screening O=C(OCC(=O)N1CCCC1=O)c1nc(Cl)c(Cl)c(Cl)c1Cl returned HP1b chromo inh -2.1%, BAZ2B block 70.8µM* and JMJD2A Tudor inconclusive.
CCc1ccccc1N1C(=O)c2cccc3c(N4CCOCC4)c([N+](=O)[O-])cc(c23)C1=O was read as L3MBTL1 block -26.4%, HP1b chromo inh -38.0%, BAZ2B block inconclusive, JMJD2A Tudor inconclusive and G9a inh 15.8µM*.
CN(C)c1ccc(C(=O)OCC(=O)NC2CCCCCC2)cc1 was read as L3MBTL1 block 6.3%, HP1b chromo inh 13.4%, JMJD2A Tudor -18.2% and G9a inh -3.7%.
